Assay results: PubChem BioAssay AID1159580 (chemical genetic matrix, 2015)
Out of some 5,500 compounds screened, about 2,000 (36%) were called active. Roughly 18% stayed inconclusive and do not appear here. No stated cut-off is given here; in the data, active means normalized growth mostly below about 0.91 (no sharp cut-off); inconclusive means no clear call, values can overlap the other calls; inactive means mostly above about 0.92. Some of the results follow.

Assay: chemical genetic growth profiling, strain panel (AID 1159580);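 further: tested at 20 µM; growth read once vehicle control cultures reached saturation at 30 °C; 1 = growth at the plate median or of vehicle wells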
Settings: growth OD

Measured: normalized growth

O=C1NS(=O)(=O)c2ccccc21
inactive: S. cerevisiae deletion strains, locus YJR066W, strain TOR1, stronger effect = lower value 0.939 | S. cerevisiae deletion strains, locus YKL009W, strain mrt4, stronger effect = lower value 0.988 | S. cerevisiae deletion strains, locus YKL068W, stronger effect = lower value 1 | S. cerevisiae deletion strains, locus YKL085W, strain MDH1 (second series), stronger effect = lower value 0.994 | S. cerevisiae deletion strains, locus YKL085W, strain MDH1, stronger effect = lower value 0.994 | S. cerevisiae deletion strains, locus YKL160W, strain elf1, stronger effect = lower value 0.991 | S. cerevisiae deletion strains, locus YKL190W, strain CNB1, stronger effect = lower value 1.01 | S. cerevisiae deletion strains, locus YKR001C, strain vps1, stronger effect = lower value 0.996 | S. cerevisiae deletion strains, locus YKR026C, strain gcn3, stronger effect = lower value 1.03 | S. cerevisiae deletion strains, locus YKR091W, strain srl3, stronger effect = lower value 1.01 | S. cerevisiae deletion strains, locus YLL001W, strain dnm1, stronger effect = lower value 0.986 | S. cerevisiae deletion strains, locus YLL026W, stronger effect = lower value 1.02 | S. cerevisiae deletion strains, locus YLL041C, strain sdh2, stronger effect = lower value 1.02 | S. cerevisiae deletion strains, locus YLR027C, strain aat2, stronger effect = lower value 1.02 | S. cerevisiae deletion strains, locus YLR039C, strain RIC1, stronger effect = lower value 1.01 | S. cerevisiae deletion strains, locus YLR058C, strain SHM2, stronger effect = lower value 1.02 | S. cerevisiae deletion strains, locus YLR102C, strain apc9, stronger effect = lower value 0.979 | S. cerevisiae deletion strains, locus YLR113W, strain HOG1, stronger effect = lower value 0.978 | S. cerevisiae deletion strains, locus YLR221C, strain rsa3, stronger effect = lower value 1.06 | S. cerevisiae deletion strains, locus YLR258W, strain gsy2, stronger effect = lower value 1.03 | S. cerevisiae deletion strains, locus YLR262C, strain YPT6 (second series), stronger effect = lower value 1.01 | S. cerevisiae deletion strains, locus YLR262C, strain YPT6, stronger effect = lower value 1.02 | S. cerevisiae deletion strains, locus YLR268W, strain sec22, stronger effect = lower value 0.978 | S. cerevisiae deletion strains, locus YLR320W, strain mms22, stronger effect = lower value 1.06 | S. cerevisiae deletion strains, locus YLR330W, strain CHS5, stronger effect = lower value 1 | S. cerevisiae deletion strains, locus YLR342W, strain FKS1 (second series), stronger effect = lower value 0.968 | S. cerevisiae deletion strains, locus YLR342W, strain FKS1, stronger effect = lower value 1.03 | S. cerevisiae deletion strains, locus YLR357W, strain rsc2, stronger effect = lower value 1.01 | S. cerevisiae deletion strains, locus YLR370C, strain arc18, stronger effect = lower value 1.02 | S. cerevisiae deletion strains, locus YLR371W, strain rom2, stronger effect = lower value 0.983 | S. cerevisiae deletion strains, locus YLR384C, strain iki3, stronger effect = lower value 1.04 | S. cerevisiae deletion strains, locus YLR418C, strain cdc73, stronger effect = lower value 0.989 | S. cerevisiae deletion strains, locus YML016C, strain PPZ1, stronger effect = lower value 1.01 | S. cerevisiae deletion strains, locus YML032C, strain rad52, stronger effect = lower value 0.986 | S. cerevisiae deletion strains, locus YML120C, strain ndi1, stronger effect = lower value 0.995 | S. cerevisiae deletion strains, locus YML124C, strain tub3, stronger effect = lower value 0.999 | S. cerevisiae deletion strains, locus YMR058W, strain fet3, stronger effect = lower value 1.03 | S. cerevisiae deletion strains, locus YMR078C, strain ctf18, stronger effect = lower value 0.989 | S. cerevisiae deletion strains, locus YMR125W, strain sto1, stronger effect = lower value 0.999 | S. cerevisiae deletion strains, locus YMR129W, stronger effect = lower value 1.02 | S. cerevisiae deletion strains, locus YMR205C, strain PFK2, stronger effect = lower value 1.03 | S. cerevisiae deletion strains, locus YMR223W, strain ubp8, stronger effect = lower value 0.985 | S. cerevisiae deletion strains, locus YMR231W, strain pep5, stronger effect = lower value 1.02 | S. cerevisiae deletion strains, locus YMR307W, strain GAS1, stronger effect = lower value 0.935 | S. cerevisiae deletion strains, locus YNL067W, strain RPL9B, stronger effect = lower value 1.01 | S. cerevisiae deletion strains, locus YNL071W, strain lat1, stronger effect = lower value 1.01 | S. cerevisiae deletion strains, locus YNL153C, strain GIM3, stronger effect = lower value 1.03 | S. cerevisiae deletion strains, locus YNL183C, strain NPR1, stronger effect = lower value 0.931 | S. cerevisiae deletion strains, locus YNL209W, strain ssb2, stronger effect = lower value 1 | S. cerevisiae deletion strains, locus YNL233W, strain BNI4, stronger effect = lower value 1.02 | S. cerevisiae deletion strains, locus YNL248C, strain rpa49, stronger effect = lower value 1.08 | S. cerevisiae deletion strains, locus YNL250W, strain rad50, stronger effect = lower value 0.985 | S. cerevisiae deletion strains, locus YNL271C, strain bni1, stronger effect = lower value 0.986 | S. cerevisiae deletion strains, locus YNL298W, strain CLA4, stronger effect = lower value 0.987 | S. cerevisiae deletion strains, locus YNL307C, strain MCK1, stronger effect = lower value 0.99 | S. cerevisiae deletion strains, locus YNL322C, strain KRE1 (second series), stronger effect = lower value 1.02 | S. cerevisiae deletion strains, locus YNR049C, strain mso1, stronger effect = lower value 1.02 | S. cerevisiae deletion strains, locus YNR052C, strain pop2, stronger effect = lower value 0.981 | S. cerevisiae deletion strains, locus YOL006C, strain TOP1, stronger effect = lower value 1.08 | S. cerevisiae deletion strains, locus YOL012C, strain htz1 1.16 | S. cerevisiae deletion strains, locus YOL147C, strain pex11, stronger effect = lower value 0.992 | S. cerevisiae deletion strains, locus YOR001W, strain rrp6, stronger effect = lower value 1.06 | S. cerevisiae deletion strains, locus YOR061W, strain CKA2, stronger effect = lower value 1.02 | S. cerevisiae deletion strains, locus YOR069W, strain VPS5, stronger effect = lower value 1.01 | S. cerevisiae deletion strains, locus YOR070C, strain gyp1, stronger effect = lower value 1.02 | S. cerevisiae deletion strains, locus YOR080W, strain dia2, stronger effect = lower value 1.03 | S. cerevisiae deletion strains, locus YOR083W, strain WHI5, stronger effect = lower value 0.981 | S. cerevisiae deletion strains, locus YOR106W, strain vam3, stronger effect = lower value 0.977 | S. cerevisiae deletion strains, locus YOR136W, strain idh2, stronger effect = lower value 0.986 | S. cerevisiae deletion strains, locus YOR144C, strain elg1, stronger effect = lower value 0.993 | S. cerevisiae deletion strains, locus YOR184W, strain ser1, stronger effect = lower value 0.987 | S. cerevisiae deletion strains, locus YOR231W, strain MKK1, stronger effect = lower value 0.985 | S. cerevisiae deletion strains, locus YOR265W, strain rbl2, stronger effect = lower value 1.03 | S. cerevisiae deletion strains, locus YOR270C, strain vph1, stronger effect = lower value 1.06 | S. cerevisiae deletion strains, locus YOR290C, strain snf2, stronger effect = lower value 0.963 | S. cerevisiae deletion strains, locus YOR316C, strain cot1, stronger effect = lower value 0.983 | S. cerevisiae deletion strains, locus YPL051W, strain arl3, stronger effect = lower value 1.02 | S. cerevisiae deletion strains, locus YPL078C, strain atp4, stronger effect = lower value 0.98 | S. cerevisiae deletion strains, locus YPL106C, strain sse1, stronger effect = lower value 0.997 | S. cerevisiae deletion strains, locus YPL240C, strain hsp82, stronger effect = lower value 1.01 | S. cerevisiae deletion strains, locus YPL241C, strain CIN2, stronger effect = lower value 1 | S. cerevisiae deletion strains, locus YPL256C, strain CLN2, stronger effect = lower value 0.979 | S. cerevisiae deletion strains, locus YPR119W, strain clb2, stronger effect = lower value 0.982 | S. cerevisiae deletion strains, locus YPR141C, strain kar3, stronger effect = lower value 0.982 | S. cerevisiae deletion strains, locus YPR163C, strain tif3, stronger effect = lower value 0.986 | S. cerevisiae deletion strains, locus YPR167C, strain met16, stronger effect = lower value 0.984 | S. cerevisiae deletion strains, strain wtn01, stronger effect = lower value 0.974 | S. cerevisiae strains, strain wild type, stronger effect = lower value 1.01
